Bioassay records from PubChem.
This is a sample that favours compounds with a hit; in the whole collection about 16% have one here.
DT40 TDP1 no CPT: qHTS for Inhibitors of human tyrosyl-DNA phosphodiesterase 1 (TDP1): qHTS in cells in absence of CPT. DT40 Tdp1-/- hTDP1 cells, no CPT, ATP luminescence, 48 h. Potency, µM (series often up to 46.2 µM), for inactives: at the top dose activity change, negative = growth inhibition, most hits filed as inhibitors. actives 15% (n = 420,000). AID 686978, 2013; note: potency is the fitted concentration of half-maximal effect; % is set by controls: 0 for no effect and ±100 for the full control effect; nearly all actives have a fitted effect of over 55% in size
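Readout: luminescence from CellTiter-Glo after 30 min in the dark at RT. Cells: DT40 Tdp1-/- with stable hTDP1, 400/well. Exposure: compounds alone, ≥48 hr, 37 °C.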
miR-21 reporter: qHTS Assay for Modulators of miRNAs and/orActivators of miR-21; HeLa miR-21 FLuc reporter, luciferase, 48 h; Potency, µM (doses to about 38.3 µM), without a hit: at the top dose activity change, positive = activation, actives largely listed as activators; 340,000 tested, under 10 active; AID 2288, 2010;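 note: % of control where 0% means no effect; miR-21 action dims this reporter so a rising signal means less miR-21 action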
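Luminescence from a firefly luciferase reporter carrying a miR-21 binding site downstream, stably expressed under a CMV promoter in HeLa cells that make miR-21 endogenously, reports miRNA modulation after 48 h compound exposure up to approximately 40uM final.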
TDP1 cell CPT: qHTS for Inhibitors of human tyrosyl-DNA phosphodiesterase 1 (TDP1): qHTS in cells in presence of CPT; chicken DT40 Tdp1-/-;hTDP1 cells + 20 nM CPT, ATP luminescence, 48 h; Potency, µM (titrated, usually from 46.2 µM), without a hit: top-dose activity change, negative = growth inhibition, usual class: inhibitors; actives 12% (n = 420,000); note: potency is the fitted concentration of half-maximal effect; % is set by controls: 0 for no effect and ±100 for the full control effect; nearly all actives have a fitted effect of over 55% in size
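Cell growth measured by CellTiter-Glo luminescence after a minimum 48 h, 37 C compound exposure with 20 nM CPT in Tdp1-knockout DT40 cells stably expressing hTDP1, seeded 400/well; qHTS titration format.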
TDP1 inh: qHTS Assay for Inhibitors of Tyrosyl-DNA Phosphodiesterase (TDP1); recombinant TDP1, AlphaScreen DNA substrate cleavage; Potency, µM (titrated, usually from 130 µM), for the others: at the highest dose activity change, negative = inhibition, actives largely listed as inhibitors; actives 0.28% (n = 350,000); AID 485290, 2010; note: potency is the fitted concentration of half-maximal effect; % is set by controls: 0 for no effect and ±100 for the full control effect; nearly all actives have a fitted effect of over 40% in size
Target sequence (Q9NUW8 whole entry, looked up): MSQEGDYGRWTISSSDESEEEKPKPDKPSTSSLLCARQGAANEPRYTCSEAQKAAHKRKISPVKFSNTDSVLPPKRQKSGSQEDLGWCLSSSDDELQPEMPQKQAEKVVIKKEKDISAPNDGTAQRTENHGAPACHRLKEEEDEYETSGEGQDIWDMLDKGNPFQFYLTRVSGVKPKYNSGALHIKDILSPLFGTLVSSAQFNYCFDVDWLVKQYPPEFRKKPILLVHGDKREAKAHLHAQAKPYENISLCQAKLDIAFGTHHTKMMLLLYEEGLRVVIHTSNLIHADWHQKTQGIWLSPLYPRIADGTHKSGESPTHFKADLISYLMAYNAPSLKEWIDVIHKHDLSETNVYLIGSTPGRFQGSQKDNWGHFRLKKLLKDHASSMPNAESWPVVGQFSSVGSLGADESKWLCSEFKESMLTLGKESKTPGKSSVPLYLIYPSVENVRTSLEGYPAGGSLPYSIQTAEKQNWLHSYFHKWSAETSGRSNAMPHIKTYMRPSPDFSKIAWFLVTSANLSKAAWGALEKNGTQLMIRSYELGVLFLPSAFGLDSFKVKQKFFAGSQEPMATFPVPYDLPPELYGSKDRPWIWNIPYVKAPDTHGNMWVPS
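Steps: enzyme plus compound, 15 min RT; add biotin/phosphotyrosine-FITC oligonucleotide (15 nM final), react 5 min; add donor/acceptor beads (10 ug/ml final), 10 min; read AlphaScreen. Tdp1 at 1 nM final.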
uPA generation: qHTS for Inhibitors of Cell Surface uPA Generation | cell surface uPA generation assay, qHTS | Potency, µM (top dose mostly 38.3 µM), inactives show at the top dose activity change, negative = inhibition, usual class: inhibitors | actives 0.31% (n = 330,000) | AID 540303, 2011; active = well fitted inhibition curve with a large enough effect; inconclusive = small, poorly fitted or top-dose-only effect; inactive = no such curve, though single readings can be large or run the other way; tested in mouse RAW 264.7 cells; note: potency is the fitted concentration of half-maximal effect; % is set by controls: 0 for no effect and ±100 for the full control effect; nearly all actives have a fitted effect of over 55% in size
* hit, by the source's call; ? = inconclusive; nt = no result shown; [ ] = remark or other dose. Unless noted, calls come from the whole dose curve; as a rule, active = well fitted curve in the direction sought with a large enough effect; inconclusive = small, poorly fitted or top-dose-only effect, or another doubt; inactive = no such curve, though single readings can be large; an effect the other way counts as inactive or inconclusive.

SMILES | DT40 TDP1 no CPT | miR-21 reporter | TDP1 cell CPT | TDP1 inh | uPA generation
Cc1ccccc1COC[C@H](CC(C)C)N1CCN(C(=O)c2cccc(C(F)(F)F)c2)CCC1=O | 13µM* | 0% | 16µM* | 0% | 1%
Cc1ccc2nc(-c3cccnc3)cc(C(=O)Nc3ccc(F)cc3C)c2c1 | ? | 1% | ? | 0% | 3%
COc1ccccc1N1CCN(C(=O)c2ccc(Cn3c(=S)[nH]c4cc5c(cc4c3=O)OCO5)cc2)CC1 | ? | 0% | ? | 6% | 3%
COc1ccc(-c2noc(CCC(=O)NCc3cc(Br)ccc3OC)n2)cc1 | 18µM* | -4% | ? | 2% | 1%
c1ccc(CCCNCCCn2cnc3c(OCc4ccccc4)ncnc32)cc1 | 12µM* | nt | 10µM* | nt | ?
O=C(NCCOc1ccccc1)c1cc(C(=O)NCCOc2ccccc2)cc([N+](=O)[O-])c1 | 18µM* | 12% | ? | 5% | 6%
COCC(=O)N1C[C@H](C)[C@H](OC)CN(C)C(=O)c2cc(NC(=O)Nc3cccc(F)c3)ccc2OC[C@@H]1C | 10µM* | nt | 12µM* | nt | nt
O=C(Cn1c(=O)oc2cc(S(=O)(=O)N3CCCCC3)ccc21)Nc1cccc(Cl)c1 | 9.2µM* | -14% | 8.2µM* | -1% | nt
N#Cc1ccc(C(C(=O)Nc2ccc3c(c2)OCCO3)n2c(=O)c(-c3ccco3)nc3ccccc32)cc1 (centres undefined) | -27% | nt | -106% | nt | nt
CC1CN(S(=O)(=O)c2cccc(C(=O)Nc3ccccc3N3CCOCC3)c2)CC(C)O1 (centres undefined) | ? | nt | ? | -1% | 0%
O=C(NC(=S)NCc1ccccc1)c1cccs1 | 10% | -5% | 23% | 3% | -5%
O=C(C(=O)N1CCN(c2ccccc2)CC1)c1cccc(Br)c1 | ? | nt | -28% | nt | nt
Cn1nnnc1SCCCNCc1cc(Br)ccc1OCc1ccccc1F | 16µM* | 26% | 16µM* | 5% | nt
CCOC(=O)N1CCC(Nc2ncnc3c2cnn3-c2ccc(C)cc2C)CC1 | 8.2µM* | 24% | 10µM* | 1% | -11%
Cc1ccc(C2(C)NC(=O)N(CC(=O)Nc3ccc(Cl)c(S(=O)(=O)N4CCCCC4)c3)C2=O)cc1 (centres undefined) | 18µM* | nt | ? | 1% | -9%
CCCCOc1ccc(C(=O)NCC(=O)OCCCOC(=O)CNC(=O)c2ccc(OCCCC)cc2)cc1 | -26% | nt | ? | nt | nt
Cc1ccc(-n2ncc3c(NCCCn4ccnc4)ncnc32)cc1C | ? | -45% | ? | 10% | nt
O=S(=O)(c1ccc(-n2cnnn2)cc1)N1CCNCC1 | 29% | 1% | 4% | 1% | -3%
COc1cc([N+](=O)[O-])ccc1-c1ccc(/C=N\n2cnnc2)o1 | 1.8µM* | -1% | 1.6µM* | nt | -1%
CC(C)CC(COCc1cccc(C(F)(F)F)c1)N1CCN(C(=O)c2cccc(C(F)(F)F)c2)CCC1=O (centres undefined) | 23µM* | 0% | 16µM* | -1% | 6%
O=[N+]([O-])c1cc(Cl)ccc1N1CCN(c2cccc(C(F)(F)F)c2)CC1 | 9.2µM* | 0% | ? | 8% | 2%
CCS(=O)(=O)Nc1ccc(-c2cn3c(C)csc3n2)cc1 | -25% | 12% | 9% | -3% | nt
CCN1CCc2c(sc(NC(=S)NC(=O)c3cccc(F)c3)c2C(N)=O)C1 | ? | nt | ? | 8% | nt
Cc1ccsc1C(=O)OCC(=O)NCCCc1ccccc1 | -17% | -9% | -2% | -2% | 18%
CCOC(=O)C(CC)(CC)C(=O)/C=C/c1ccc(OC)cc1 | 18µM* | 5% | ? | nt | ?
SMILES | DT40 TDP1 no CPT | miR-21 reporter | TDP1 cell CPT | TDP1 inh | uPA generation
O=C(O)CCN1c2ccccc2Sc2ccccc21 | -15% | -4% | -2% | 3% | 3%
CCOC(=O)c1c(C)n(-c2ccccc2)c2ccc(OC(=O)c3ccccc3Cl)cc12 | 16µM* | -8% | ? | 4%[12.3 µM] | nt
COc1ccc(S(=O)(=O)NNC(=O)c2cc3c4ccccc4n(C)c3s2)cc1 | 4.1µM* | -2% | 2.9µM* | -2% | -9%
COC(=O)C(=Cc1cc(Br)c(OC)c(Br)c1)C(=O)OC | nt | nt | nt | 6% | nt
Cc1cccc(NC(=O)c2ccc(C(=O)Nc3cccc(C)c3)nc2)c1 | 16µM* | 12% | 2.6µM* | 5% | -11%
O=[N+]([O-])c1ccc(S(=O)(=O)NCCc2ccncc2)cc1 | -4% | 3% | -1% | -1% | 4%
CC(C)c1ccc(NC(=O)CCn2c(=O)c3cccn3c3ccccc32)cc1 | 15µM* | 13% | 21µM* | 5% | nt
CCOc1ccccc1N(C)C(=O)C1CCN(S(=O)(=O)c2cccc3nonc23)CC1 | 13µM* | 3% | ? | 2% | 5%
CC[n+]1c(/C=C/C=C/N(C(C)=O)c2ccccc2)sc2cc(OC)ccc21 | 2.6µM* | 21% | 3.3µM* | 5% | -9%
Cc1ccc(CNC(=O)C2c3ccccc3C(=O)N3CCc4ccccc4C23)o1 (centres undefined) | 23µM* | 3% | ? | 4% | nt
NC1=NC(=O)/C(=C\c2ccc(-c3ccccc3[N+](=O)[O-])o2)S1 | ? | nt | 11µM* | nt | nt
CC1CCCN(c2ccc(C(=O)NCc3cccs3)cn2)C1 (centres undefined) | ? | -80% | ? | 8% | -17%
CCn1c(SCC(=O)c2[nH]c(C)c(C(C)=O)c2C)nnc1-c1ccncc1 | ? | 0% | -26% | -2% | 5%
CCCOC(=O)C1=C(C)NC2=C(C(=O)CCC2)C1c1cccs1 (centres undefined) | -22% | -2% | -18% | 2% | nt
CC1CCN(c2nc3c(c(=O)[nH]c(=O)n3C)n2CC(C)CSc2nnnn2-c2ccccc2)CC1 (centres undefined) | ? | -6% | 16µM* | 0% | 9%
COc1ccc(NC(=S)N(CCC(C)C)C2CCN(C(C)=O)CC2)cc1 | 2% | -6% | -2% | nt | -2%
CC1CN(C(=O)CCc2ccccc2)C(C)CN1C(=O)CCc1ccccc1 (centres undefined) | 23µM* | -5% | ? | 2% | 0%
Cc1ccc(C(=O)NCCSC(C)(C)C)cc1[N+](=O)[O-] | ? | -55% | ? | 2% | -1%
CCCOc1ccc(/C=N/O)cc1 | -2% | -16% | -6% | -9% | -4%
O=C(Nc1ccccc1)C1=C[C@@H](c2ccc(C(F)(F)F)cc2)C[C@@H](OCc2ccc(CO)cc2)O1 | 18µM* | 18% | 23µM* | 3% | -30%
COc1ccc(CCNC(=O)c2ccc(CSc3ccc(Cl)cc3)o2)cc1OC | 13µM* | nt | 13µM* | nt | nt
Cc1ccc(C)c(-n2c(N)c(C(N)=O)sc2=S)c1 | 2% | 7% | -4% | 5% | 1%
